The record followed here is PubChem BioAssay AID449768 (Vanderbilt High Throughput Screening Facility, 2010).

About 1,400 (1.3%) of roughly 110,000 compounds were called active. What follows is part of a selection rich in actives, with near analogues and random picks from the rest. Values without a mark were called inactive.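 The calls were made as follows: active = Z score or B-score, a plate-position-corrected score, falls beyond the plate's 99.7% confidence bounds, in either direction; inactive = both scores lie inside the 99.7% bounds.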

Sodium-dependent dopamine transporter (Homo sapiens), sequence (Q01959 whole entry, looked up): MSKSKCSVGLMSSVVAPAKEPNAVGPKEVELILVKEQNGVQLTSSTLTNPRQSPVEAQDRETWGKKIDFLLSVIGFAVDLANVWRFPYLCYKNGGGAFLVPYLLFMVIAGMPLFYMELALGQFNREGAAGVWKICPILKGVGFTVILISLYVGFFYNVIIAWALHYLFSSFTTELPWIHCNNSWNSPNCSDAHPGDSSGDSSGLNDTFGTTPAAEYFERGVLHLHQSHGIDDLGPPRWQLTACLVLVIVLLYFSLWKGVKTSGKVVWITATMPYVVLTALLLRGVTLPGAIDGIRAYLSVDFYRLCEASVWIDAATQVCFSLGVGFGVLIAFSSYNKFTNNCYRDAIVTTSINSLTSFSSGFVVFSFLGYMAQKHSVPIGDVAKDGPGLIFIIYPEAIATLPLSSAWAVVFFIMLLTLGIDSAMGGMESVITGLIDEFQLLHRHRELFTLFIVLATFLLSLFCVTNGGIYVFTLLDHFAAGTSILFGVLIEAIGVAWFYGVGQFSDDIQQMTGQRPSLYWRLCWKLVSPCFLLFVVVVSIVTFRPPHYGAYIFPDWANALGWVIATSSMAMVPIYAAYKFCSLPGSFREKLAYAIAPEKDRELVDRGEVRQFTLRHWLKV

This assay addresses Sodium-dependent dopamine transporter (Homo sapiens) (UniProt Q01959). The assay is described as follows: changed hDAT dopamine uptake under cocaine IC80, either direction, primary screen, cocaine antagonist project, cell-based, LLC-PK1 hDAT, [14C]-dopamine uptake, MLSMR (AID 449768).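 Also: scored against the spread of the other compound wells on the same plate.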 Conditions: LLC-PK1 hDAT cells, [14C]-dopamine uptake with cocaine IC80; at 10 µM; actives deviate in either direction.
As to `Cc1ccc(-n2c(C)cc(/C=C(\C#N)C(=O)NCC3CCCO3)c2C)cc1` (stereo not given), the B-score was 3.1 (active).

Regarding `Cc1cc(C)cc(NC(=S)NCCc2c[nH]c3ccccc23)c1`, the B-score was 2.31.

For `COc1ccc(N2C(=O)C3CCCN3C2c2cc(OC)c(OC)cc2OC)cc1` (stereo not given), the B-score was -1.27.

Consider `O=C(CCCCCn1c(=O)[nH]c2ccccc2c1=O)NCCc1c[nH]c2ccccc12`, for which the B-score was 0.015.

As to `CCOC(=O)c1sc(NC(=O)c2ccncc2)nc1C`, the B-score was 0.297.

As to `CC(C)(C)Oc1ccccc1Nc1nc(NCCO)nc(N2CCCC2)n1`, the B-score is 1.65.

In the case of `Cc1ccc(Cn2c(NC(=O)c3ccco3)nc3ccccc32)cc1`, the B-score was -0.191.

With `COc1cc2c(cc1OC)CN(C(=O)c1cc(=O)c3ccccc3o1)CC2`, the B-score is 3.91 (active).

Turning to `COC(C[C@@H]1O[C@@H]1C(=O)[C@@H](C)OCc1ccccc1)OC`, the B-score was -1.68.

On to `COC(C[C@H](O)CC(=O)COCc1ccccc1)OC`, for which the B-score is -0.106.

On to `CNC(=O)c1[nH]cnc1C(=O)N[C@@H](CC(C)C)C(=O)OC(C)(C)C`, for which the B-score was 0.0376.

As for `C=CCSc1nnc2c(n1)-c1cccc3cccc-2c13`, the B-score is 0.0257.

As for `C=CCOC(=O)C1=C[C@H](c2ccc(Br)cc2)C[C@H](OCCCCO)O1`, the B-score is -0.239.

Consider `CC(=O)N[C@H]1[C@H]([C@H](O)[C@H](O)CO)OC(C(=O)O)=C[C@@H]1O`, for which the B-score was 0.169.

For `O=C(NC(Nc1nc2ccc([N+](=O)[O-])cc2s1)(C(F)(F)F)C(F)(F)F)c1ccccc1`, the B-score is -6.22 (active).

With `CCOC(=O)c1sc(N(Cc2ccccc2)C(=O)CN2C(=O)CN(C)C2=O)nc1C`, the B-score was 4.19 (active).

On to `COc1ccc(OCCCC(=O)Nc2nnc(C3CCCO3)s2)cc1` (stereo not given), for which the B-score is -0.0765.

For `COc1ccc(-c2nc3c(s2)CCc2onc(-c4ccc(Br)cc4)c2-3)cc1`, the B-score was -0.269.

For the compound `NCCCC[C@@H]1NC(=O)[C@H](CCC(=O)O)NC(=O)c2cc([N+](=O)[O-])cc(I)c2NCC[C@@H](C(N)=O)NC1=O`, the B-score is -0.534.

As to `CC1=C(C(=O)OCc2ccccc2)C(c2ccc(C(F)(F)F)cc2)NC(=O)N1CCCCCC(=O)O` (stereo not given), the B-score was 0.765.

Turning to `NC(=O)C1=C[C@@H](c2csc3ccccc23)C[C@@H](OCc2ccc(CO)cc2)O1`, the B-score is 0.21.

Regarding `CCc1ccc2ncc(C(=O)c3ccccc3)c(N3CCOCC3)c2c1`, the B-score is 2.66 (active).

Take `COc1ccc(N2CCN(C(=O)CCc3nc(-c4ccc(C)cc4)no3)CC2)cc1`: the B-score is 0.227.

As to `O=C(Nc1ccccc1F)c1cc(S(=O)(=O)N2CCCCC2)cs1`, the B-score is 0.695.

As for `O=C1N[C@@H](Cc2ccccc2)C(=O)N2[C@@H]3N(S(=O)(=O)c4ccc(F)cc4)c4ccccc4[C@]3(Br)C[C@@H]12`, the B-score is 1.04.

On to `C/C=C(\C)C(=O)NCCN1C2=NC[C@H](Cc3ccc(O)cc3)N2C[C@@H]1Cc1ccc(OC)cc1`, for which the B-score is 1.04.

As for `C#CCOCCOCCOCCNc1nc(N2CCN(C(=O)[C@H](Cc3ccc(O)cc3)n3cc(C(N)CC(C)C)nn3)CC2)nc(N2CCN(C(=O)[C@H](CCC(=O)O)n3cc(C(N)[C@H](C)CC)nn3)CC2)n1` (stereo not given in full), the B-score was -0.0315.

As for `Cc1nc(-c2ccccc2)sc1C1(C)CC(c2cccnc2)=NO1` (stereo not given), the B-score is 0.641.

As for `CCOC(=O)C1=C(C)Nc2sc(C(=O)c3ccc(Br)cc3)c(N)c2C1c1ccc(C(=O)OC)cc1` (stereo not given), the B-score is 2.41 (active).

As to `CCOC(=O)c1cc(-c2nnc(-c3cc(OC)c(OC)c(OC)c3)o2)c(C)nc1C`, the B-score was 1.41 (active).

For `C[C@@H](C(=O)N1CCNCC1)n1cc(CCC(=O)O)nn1`, the B-score is -0.0383.

Take `Fc1ccc(-c2ccc(-c3nn4c(-c5ccco5)nnc4s3)o2)cc1`: the B-score is -8.2 (active).

On to `COC(=O)c1ccccc1NC(=O)c1ccccc1NS(C)(=O)=O`, for which the B-score was 0.686.

For the compound `Cc1ccc(S(=O)(=O)N2CCC(C(=O)NCC3CCCO3)CC2)cc1` (stereo not given), the B-score was -0.801.

Turning to `Cn1c(=O)cc(OCCCC(=O)N2CCN(Cc3ccc4c(c3)OCO4)CC2)c2ccccc21`, the B-score is -0.011.

For the compound `COc1ccc(C(CC(=O)N2CCN(c3ccccc3)CC2)c2c(O)cc(OC)cc2OC)cc1` (stereo not given), the B-score is 1.37.

Regarding `CCN1C(=O)N[C@@H](c2ccccc2)C(C(=O)OC)=C1C`, the B-score is -0.748.

In the case of `CCCCOC(=O)Nc1nccs1`, the B-score was 16.3 (active).

For the compound `CC(=O)Nc1sc2c(c1C(c1cccc(F)c1)N1CCN(CCO)CC1)CCCC2` (stereo not given), the B-score was 0.298.

On to `OCC[C@H]1C[C@H](O)[C@@H](O)[C@]2(CCCCO2)O1`, for which the B-score was -1.31.

As for `COC(C[C@@H](O)[C@H](C)[C@H](O)COCc1ccccc1)OC`, the B-score is -0.281.

On to `O=C(O)C1=C[C@H](c2cccs2)C[C@H](OCCCCO)O1`, for which the B-score was -0.012.

Turning to `O=C(CCN1C(=O)c2ccccc2C1=O)NCCN1CCOCC1`, the B-score is -0.649.

Regarding `CC(NC(=O)Nc1ccccc1)C(c1cccs1)N1CCN(c2ccccc2)CC1` (stereo not given), the B-score is -0.314.

Consider `c1ccc2[nH]c(-c3nc4ccccc4[nH]3)nc2c1`, for which the B-score was 0.0135.

`COc1ccc(CCNC(=O)CCCCn2c(=O)[nH]c3ccccc3c2=O)cc1OC`: the B-score was 0.579.

Consider `CCN(CC)C(=O)CSc1ncnc2c1cnn2-c1ccccc1`, for which the B-score is 3.2 (active).

Consider `COCC(=O)Nc1nnc(COc2ccccc2)s1`, for which the B-score was -0.411.

Take `C#CCO[C@@H]1C[C@H](n2cnc3c(=O)[nH]c(NC(=O)C(C)C)nc32)O[C@@H]1CO`: the B-score is 0.438.

Regarding `C#CCOCCOCCOCCNc1nc(N2CCN(C(=O)C([C@@H](C)CC)n3cc(C(N)COC(=O)C(F)(F)F)nn3)CC2)nc(N2CCN(C(=O)[C@H](Cc3ccc(O)cc3)n3cc(C(N)[C@H](C)CC)nn3)CC2)n1` (stereo not given in full), the B-score was -0.939.

For the compound `CC(=O)c1sc(NC(=O)c2cccc3ccccc23)nc1C`, the B-score is 1.43.

For `CCO[C@H]1OC(C(=O)Nc2ccccc2)=C[C@@H](C2CC2)[C@@H]1CCCO`, the B-score was -0.987.

For the compound `Cc1ccc(-c2noc(-c3ccccc3C(=O)NCC3CCCO3)n2)cc1` (stereo not given), the B-score is -0.191.

With `COc1ccc(CN2[C@@H](CC(=O)O)c3cc(F)ccc3S2(=O)=O)cc1`, the B-score was 1.13.

As to `COc1cc(C2C(C(=O)c3ccc(C)o3)=C(O)C(=O)N2Cc2cccnc2)ccc1O` (stereo not given), the B-score is -0.83.
